The list is not random: actives were taken first. Their share in the collection is about 2.2%.
CHT PAM: CHT positive allosteric modulators, primary screen, cell-based, membrane potential dye, choline EC20 | 310,000 compounds, 0.49% hits | B-score at 10 µM | AID 488977, 2010 | CHT-expressing cells; stronger effect = higher value; LV-AA mutant CHT in HEK293 cells;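 active = initial fluorescence not abnormally high and integrated response B-score, plate-corrected, over 3 SD above library mean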
Target sequence (Q9GZV3 whole entry, looked up): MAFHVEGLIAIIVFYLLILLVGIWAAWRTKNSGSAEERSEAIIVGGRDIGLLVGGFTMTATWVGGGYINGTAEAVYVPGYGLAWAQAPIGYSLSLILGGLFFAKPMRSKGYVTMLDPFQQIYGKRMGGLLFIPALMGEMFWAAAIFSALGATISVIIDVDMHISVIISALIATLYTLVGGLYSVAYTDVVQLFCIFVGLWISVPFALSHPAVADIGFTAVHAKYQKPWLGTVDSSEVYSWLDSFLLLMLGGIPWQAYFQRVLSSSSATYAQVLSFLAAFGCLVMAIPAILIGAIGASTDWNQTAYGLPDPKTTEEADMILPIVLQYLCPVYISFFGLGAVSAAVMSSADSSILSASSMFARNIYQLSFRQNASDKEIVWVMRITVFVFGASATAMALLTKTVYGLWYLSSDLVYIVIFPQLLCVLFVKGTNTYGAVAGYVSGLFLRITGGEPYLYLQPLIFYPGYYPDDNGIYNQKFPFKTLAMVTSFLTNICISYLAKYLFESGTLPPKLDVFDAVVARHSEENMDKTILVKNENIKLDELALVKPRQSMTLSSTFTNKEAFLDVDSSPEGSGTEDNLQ
AI-2 QS modul: Vibrio harveyi AI-2 quorum sensing modulators, primary screen, JMH597 strain, luminescence/OD600 ratio; 300,000 compounds, 0.4% hits; Vibrio harveyi JMH597 AI-2 luminescence/OD600 ratio, 9 h; stronger effect = lower value; strain lacks LuxN and CqsS sensors; 0 = neutral-control median; activity change, % at 7.5 µM; AID 2094, 2009; in the data active = activity change below about -75%, passing the limit was not always enough;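 also: luminescence divided by OD600 gain over 9 h not by final OD600 alone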
CHT block: inhibitors of human choline transporter CHT. CHT-expressing cells, membrane potential dye, choline response; stronger effect = lower value. AID 488975, 2010. B-score at 10 µM. High affinity choline transporter 1 (Homo sapiens), Q9GZV3. 310,000 compounds, 0.86% hits;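 active = B-score over 3 SD under the library average, and starting fluorescence ratio not unusually high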;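 also: choline stimulus applied at its EC90 after an EC20 pre-addition; B-score computed on integrated fluorescence ratio after choline addition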
Platelet DG rel: inhibitors of platelet dense granule secretion, primary screen, cell-based, MLPCN, human platelets. human platelet-rich plasma, SFLLRN dense granule ATP release, luminescence. 300,000 compounds, 0.22% hits. inhibition, %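 (compounds screened at 7.5 µM in platelet-rich plasma)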;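 active = mean replicate score, as percent of positive control, at or above 50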
VLA-4 inh: inhibition in human VLA-4 binding assay, primary screen, VLA-4 allosteric modulator project, MLPCN library, flow cytometry, VLA-4 expressing cells | Integrin alpha-4 (Homo sapiens), P13612 | ligand binding flow cytometry | inhibition, % (about 7 µM as worked out from the volumes in the protocol) | 330,000 compounds, 0.2% hits | AID 2557, 2010; in the data active = inhibition above about 50%
HIF activator: HIF pathway transcriptional activators, primary screen, cell-based, U2OS HRE-luciferase, luminescence; 300,000 compounds, 0.32% hits; U2OS HRE-luciferase reporter; normalized: DMSO 0%, desferrioxamine 100%; activation, % at 7.5 µM (by protocol);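 active = mean activation of at least 10% of the iron chelator positive control signal, with at least half of replicates also reaching 10%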
CHT act confirm: CHT activators, confirmation, cell-based, membrane potential dye, duplicate. activation, % at 10 µM. 2,500 compounds, 91% hits. CHT-expressing cells, membrane potential dye fluorescence (FDSS); % of choline EC20–EC90 response window; HEK293 expressing CHT LV-AA mutant; choline added at its EC20. AID 504833, 2011. shares compounds with CHT PAM;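 active = primary screen active, with duplicate mean activation above negative control mean plus 3 SD, cut at about 11% in these data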
HEK293 MP dye: membrane potential response in parental HEK293 cells, counter-screen for CHT activator project, cell-based, membrane potential dye; shares compounds with CHT PAM; membrane potential dye fluorescence (FDSS); measured after EC20 choline addition; ratio readout change at 10 µM, hits read low; 2,500 compounds, 62% hits;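 active = duplicate-averaged ratio beyond 3 SD from buffer wells, up or down, though filed actives are nearly all decreases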
* hit, by the source's call; i = inactive; / = not tested or not shown.

SMILES | CHT PAM | AI-2 QS modul | CHT block | Platelet DG rel | VLA-4 inh | HIF activator | CHT act confirm | HEK293 MP dye
O=C(Oc1coc(CSc2nnc(NC(=O)C3CC3)s2)cc1=O)c1c(F)cccc1F | i | 6 | i | -2 | -5 | 0 | / | /
OCCNc1c2ccccc2nc2ccccc12 | 6.3* | 11 | i | 25 | 2 | 24* | 40* | -47*
Cc1ccn2cc(-c3ccc(O)c(O)c3)nc2c1 | i | 20 | i | -2 | 23 | 30* | 36* | -40*
COc1ccc(C2C(CC(=O)O)=C(Nc3ccccc3)C(=O)N2c2ccccc2)cc1 (stereo not drawn) | i | 17 | i | -1 | -1 | 2 | / | /
O=C(CCCCC(=O)NC1CCCC1)NC1CCCC1 | i | 4 | i | -1 | 11 | -1 | / | /
O=C(NC1CCCCC1)C(c1ccc2ncccc2c1)N(Cc1ccc(F)cc1)C(=O)c1cccs1 (stereo not drawn) | i | 19 | i | 8 | 8 | 0 | 31* | i
Cc1cc(C(=O)N(C)CC(=O)Nc2ccc(F)c(F)c2F)no1 | i | 18 | i | -6 | -2 | 0 | / | /
CCC(=O)N/C(=N/c1nc(C)cc(C)n1)Nc1ccccc1 | i | 8 | i | -6 | -1 | 0 | / | /
N#Cc1ccc(NC(=O)CCc2nc3ccccc3s2)cc1 | i | 19 | i | 0 | -6 | 0 | / | /
CN1CCN(c2ccccc2NC(=O)c2ccc(OCc3ccccc3)cc2)CC1 | i | / | i | / | 5 | / | 27* | -33*
Oc1ccc(-c2cn3ccccc3n2)cc1O | i | -3 | i | 7 | 18 | 45* | 37* | -42*
CCC1(C)NC(=O)N(CC(=O)NCC(=O)Nc2c(C)cc(C)cc2C)C1=O (stereo not drawn) | / | / | / | / | -1 | / | / | /
COc1ccc(C(=O)Nc2cccnc2)cc1OC | i | 22 | i | -1 | -4 | 0 | / | /
Cc1cccc(OCC(=O)Nc2ccccc2N2CCN(C)CC2)c1 | 11* | 9 | i | 17 | 10 | 0 | 36* | i
CCn1cc(S(=O)(=O)c2ccc(C)cc2)c(=O)c2cc(F)c(N3CCN(C)CC3)cc21 | i | 2 | i | -2 | -8 | 0 | 49* | -49*
COCCNC(=O)c1csc(Nc2cccc3ccccc23)n1 | i | 0 | i | 3 | -2 | -1 | / | /
CCOc1ccc(NCC(=O)N/N=C/C=C/c2ccccc2)cc1 | i | -7 | i | -10 | 23 | 0 | / | /
CC(C)COP(=O)(OCC(C)C)C(Nc1ccccc1)c1ccc(F)cc1 (stereo not drawn) | i | 15 | i | -5 | 1 | 0 | 15* | i
O=C(CSc1ccccc1)N1CCN(c2ccc(F)cc2)CC1 | i | 29 | i | -8 | 9 | 0 | / | /
COc1ccc(/C=C/C(=O)Nc2ccccc2C(=O)O)cc1 | i | 18 | i | 3 | 7 | -5 | / | /
CCOC(=O)C1CCN(C(=O)COC(=O)c2c(C)c(CC)nc3ccccc23)CC1 | / | / | / | / | 4 | / | / | /
COc1ccc(-c2csc(N(CCCN(C)C)C(=O)c3cccs3)n2)cc1 | i | 6 | i | 2 | 9 | 0 | 36* | -43*
OCCNc1nc(-c2ccccc2)nc2ccccc12 | i | -26 | i | 0 | 6 | 0 | / | /
CCCCCCCCCC[n+]1cccc2c3ccccc3ccc21 | / | -40 | / | 9 | / | -1 | / | /
CN1CCN(S(=O)(=O)c2ccc3c4c(cccc24)C(=O)N3)CC1 | 10* | 13 | i | 24 | -15 | -1 | 84* | -85*
SMILES | CHT PAM | AI-2 QS modul | CHT block | Platelet DG rel | VLA-4 inh | HIF activator | CHT act confirm | HEK293 MP dye
N#Cc1ccccc1NC(=O)CSc1n[nH]c(=O)n1C1CC1 | / | / | / | / | -6 | / | / | /
Cc1cccc2cc3c(N)c(C(=O)N4CCc5ccccc54)sc3nc12 | i | 15 | i | -7 | -170 | 0 | 26* | i
CCCCCCCCCCOC(=O)Cn1c(COc2cccc(C)c2)[n+](C)c2ccccc21 | i | 11 | i | -2 | 2 | 1 | 7 | -41*
COc1ccc(-c2nc(CN3CCC(C(=O)NC4CCN(Cc5ccccc5)CC4)CC3)c(C)o2)cc1OC | 7.6* | 18 | i | 0 | -2 | 0 | 60* | -51*
Cn1c(=O)c2c(ncn2CCOc2cccc(Br)c2)n(C)c1=O | i | 5 | i | 0 | -12 | -1 | / | /
Cc1cc(C(=O)CCC(=O)N(C)CC(=O)Nc2ccccc2Br)c(C)s1 | i | 27 | i | -3 | -5 | 0 | / | /
Cc1ccc(S(=O)(=O)N(C)C(C)CCc2ccco2)cc1 (stereo not drawn) | / | / | / | / | 19 | / | / | /
CCc1cc(=O)oc2cc(C)cc(OC(C)C(=O)NC3CCN(Cc4ccccc4)CC3)c12 (stereo not drawn) | i | 15 | i | 13 | 4 | 1 | 54* | -45*
CCCN(C(=O)c1cc(Cl)nc2ccccc12)c1c(N)n(Cc2ccccc2)c(=O)[nH]c1=O | / | / | / | / | -9 | / | / | /
CCCn1c(=O)c(C(=O)NNS(=O)(=O)c2ccc(NC(=O)OC)cc2)c(O)c2ccccc21 | i | 22 | i | -23 | 5 | 0 | / | /
N=c1c2c3c(sc2nc2n1CCC2)CCCC3 | i | -1 | i | -3 | 5 | 0 | 48* | -40*
O=C(COc1cccc(C(F)(F)F)c1)NCC(c1ccco1)N1CCCCC1 (stereo not drawn) | i | 8 | i | 0 | 5 | 0 | / | /
O=C(COC(=O)C1CCN(c2ccc(C(F)(F)F)cn2)CC1)Nc1ncc(Cl)cc1Cl | / | / | / | / | 1 | / | / | /
CS(=O)(=O)N1CCN(c2ccc([N+](=O)[O-])c(N3CCOCC3)c2)CC1 | i | 3 | i | 0 | 11 | 0 | / | /
CCC(Sc1nc2ccccc2s1)C(=O)Nc1nnc(C)s1 (stereo not drawn) | i | -4 | i | 0 | 12 | 0 | / | /
